Read-out in assay [1]: TIMP metallopeptidase inhibitor 2 (TIMP2), TIMP2 (gene 7077)
The experiment in a line: BSK_KF3CT_TIMP2: BioMAP Diversity Plus: KF3CT Assay for TIMP metallopeptidase inhibitor 2 (TIMP2) Biomarker Activity (AID 2283071). Conditions: primary human keratinocytes with fibroblasts; actives raise or lower the signal. In short, it runs like this:
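Cells: human keratinocytes co-cultured with foreskin fibroblasts. Treat with chemical, 24 h. Measure TIMP-2 by ELISA; fit curves bidirectionally vs DMSO baseline.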

Read-out in assay [2]: C-C motif chemokine 2 (Homo sapiens) (UniProt P13500)
The experiment in a line: BSK_KF3CT_MCP1: BioMAP Diversity Plus: KF3CT Assay for Monocyte Chemoattractant Protein 1 (MCP1/CCL2) Biomarker Activity (AID 2283073). Conditions: primary human keratinocytes with fibroblasts; actives raise or lower the signal. In short, it runs like this: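 ELISA read-out of MCP-1, 24 h post-dose, in primary human skin keratinocytes co-cultured with fibroblasts. Parallel SRB staining monitors cytotoxicity; changes fitted both directions relative to DMSO.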

Read-out in assay [3]: Matrix Metallopeptidase 9 (MMP9), MMP9 (gene 4318)
The experiment in a line: BSK_KF3CT_MMP9: BioMAP Diversity Plus: KF3CT Assay for Matrix Metallopeptidase 9 (MMP9) Biomarker Activity (AID 2283074).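 As to AC50: MMP9 protein level quantified by ELISA in the co-culture.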 Conditions: primary human keratinocytes with fibroblasts; actives raise or lower the signal. The method in brief:
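Keratinocyte plus foreskin fibroblast human primary skin co-culture was dosed with chemical and MMP-9 was quantified by ELISA 24 h later. Bidirectional curve fitting used DMSO as negative control and activity baseline.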

Read-out in assay [4]: urokinase plasminogen activator (uPA), PLAU (gene 5328)
The experiment in a line: BSK_KF3CT_uPA: BioMAP Diversity Plus: KF3CT Assay for urokinase plasminogen activator (uPA) Biomarker Activity (AID 2283075). Conditions: primary human keratinocytes with fibroblasts; actives raise or lower the signal. The method in brief:
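Human keratinocyte plus foreskin fibroblast primary co-culture exposed to chemical for 24 h. uPA levels were quantified by ELISA, and activity was fitted bidirectionally against a DMSO negative-control baseline.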

Read-out in another assay: CD40, CD40 (gene 958)
Nature of the assay: BSK_LPS_CD40: BioMAP Diversity Plus: LPS Assay for CD40 Biomarker Activity (AID 2283076). Conditions: primary human HUVEC with PBMC; actives raise or lower the signal. The method in brief: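 In the LPS system of human endothelial cells with peripheral blood mononuclear cells, CD40 levels were read by ELISA 24 h post-treatment. Signal changes in either direction were fitted against the DMSO baseline, with parallel SRB protein staining.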

Read-out in assay [5]: E-selectin (Homo sapiens) (UniProt P16581)
The experiment in a line: BSK_LPS_Eselectin: BioMAP Diversity Plus: LPS Assay for Eselectin Biomarker Activity (AID 2283077). Conditions: primary human HUVEC with PBMC; actives raise or lower the signal. In short, it runs like this: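 E-selectin ELISA on LPS-stimulated endothelial cell/PBMC co-cultures, read 24 h post-treatment; gains and losses fitted against DMSO. Parallel SRB staining (0.1% SRB after 10% TCA fixation, 560 nm) flags overt cytotoxicity.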

Read-out in assay [6]: Interleukin-8 (IL8), CXCL8 (gene 3576)
Nature of the assay: BSK_LPS_IL8: BioMAP Diversity Plus: LPS Assay for Interleukin-8 (IL8) Biomarker Activity (AID 2283078). Conditions: primary human HUVEC with PBMC; actives raise or lower the signal. In short, it runs like this:
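ELISA read-out of IL-8 after 24 h chemical treatment of LPS-activated endothelial/PBMC human primary co-cultures. Changes either up or down relative to DMSO; overt cytotoxicity checked by sulforhodamine B staining in parallel wells.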

The nature of assay [7]: BSK_LPS_SRB: Viability Assessment in the BioMAP Diversity Plus: LPS Assay (AID 2283079).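 Also: total protein by sulforhodamine B absorbance as a cytotoxicity measure; measured one day after compound addition; fitted in both directions against DMSO so loss or gain of signal counts.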 Conditions: primary human HUVEC with PBMC. In short, it runs like this: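 SRB viability endpoint: cells fixed with 10% TCA, stained with 0.1% SRB, read at 560 nm, 24 h post-dose. HUVEC/PBMC co-culture; signal change in either direction scored relative to DMSO.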
Read-out in assay [8]: Interleukin-1 alpha (IL1a), IL1A (gene 3552)
The experiment in a line: BSK_LPS_IL1a: BioMAP Diversity Plus: LPS Assay for Interleukin-1 alpha (IL1a) Biomarker Activity (AID 2283080). Conditions: primary human HUVEC with PBMC; actives raise or lower the signal. The method in brief: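 Readout is IL-1a level by ELISA, 24 h post-dose, fitted as gain or loss relative to DMSO. System: LPS-activated human primary co-culture of vascular endothelium and peripheral blood mononuclear cells, with parallel SRB total-protein cytotoxicity.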

Read-out in assay [9]: Transforming growth factor beta 1 (TGFb1), TGFB1 (gene 7040)
The experiment in a line: BSK_KF3CT_TGFb1: BioMAP Diversity Plus: KF3CT Assay for Transforming growth factor beta 1 (TGFb1) Biomarker Activity (AID 2283072). Conditions: primary human keratinocytes with fibroblasts; actives raise or lower the signal. The method in brief: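 Primary human skin cells (keratinocytes, foreskin fibroblasts) were co-cultured, exposed to test chemical and sampled at 24 h. TGF-b1 levels were measured by ELISA and fitted bidirectionally relative to DMSO.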

Molecules are shown by their SMILES. Some compounds were tested as several samples or in several runs, with calls that do not always agree. Activity calls are given as the source filed them. The calls were made as follows: active = hit-call score of the fitted dose curve at least 0.9, where 1 is the maximum; inactive = score below 0.9.

Outcome and AC50 data for 13 molecules are collected here from PubChem BioAssay (EPA / NIEHS).

Chain of E-selectin (Homo sapiens) (P16581 whole entry, looked up): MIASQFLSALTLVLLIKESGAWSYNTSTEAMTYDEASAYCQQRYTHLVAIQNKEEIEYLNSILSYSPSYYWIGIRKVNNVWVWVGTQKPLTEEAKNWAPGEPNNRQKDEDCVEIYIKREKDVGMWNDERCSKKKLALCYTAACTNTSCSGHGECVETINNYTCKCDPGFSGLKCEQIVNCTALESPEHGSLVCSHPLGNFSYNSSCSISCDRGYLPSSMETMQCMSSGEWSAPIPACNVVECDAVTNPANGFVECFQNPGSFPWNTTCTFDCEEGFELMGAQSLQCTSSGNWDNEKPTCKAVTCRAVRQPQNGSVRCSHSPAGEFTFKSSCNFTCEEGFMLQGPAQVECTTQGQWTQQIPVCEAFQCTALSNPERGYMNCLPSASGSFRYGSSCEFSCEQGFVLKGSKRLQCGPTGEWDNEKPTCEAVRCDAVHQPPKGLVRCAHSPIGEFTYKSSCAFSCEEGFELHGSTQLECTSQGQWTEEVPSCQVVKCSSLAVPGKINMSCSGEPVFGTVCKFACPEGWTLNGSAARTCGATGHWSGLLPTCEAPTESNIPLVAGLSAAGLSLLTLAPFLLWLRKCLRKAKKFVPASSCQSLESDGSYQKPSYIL

Take `CCCCOC(=O)COC(=O)c1ccccc1C(=O)OCCCC`: the outcome in assay [1] is “inactive”; in assay [2], “inactive”; in [3], “inactive”; in [4] it was “inactive”; with CD40, CD40 (gene 958) it was “inactive”; in assay [5] it was “inactive”. In addition, the result in assay [6], in [7] and in assay [8] was inactive.

As a reminder, the AC50 is the concentration at which the activity in the assay is half-maximal. Consider `O=C(O)C1(c2ccc3c(c2)OC[C@H](Cc2ccc(-c4ccccc4)cc2)[C@H]3O)CCCC1`, for which the AC50 in assay [1] was 14 µM (active); in assay [2], 13.6 µM (active); in assay [3], 12.9 µM (active); in assay [4], 28.6 µM (active); with CD40, CD40 (gene 958), 20 µM (active). In addition, the outcome in assay [5], in [6], in assay [7] and in assay [8] was inactive.

Regarding `Cc1cc(Cl)ccc1OC(C)C(=O)O` (configuration not stated), the outcome in [1] is “inactive”; in [9] it was “inactive”; in assay [2], “inactive”; in assay [3] it was “inactive”; in [4], “inactive”; in the assay with CD40, CD40 (gene 958), “inactive”. The result in [5], in assay [6], in [7] and in assay [8] was inactive.

Consider `O=[N+]([O-])c1cccc2ccccc12`, for which the outcome is “inactive” in assay [1]; “inactive” in assay [9]; “inactive” in [2]; “inactive” in [3]; “inactive” in [4]; “inactive” in the assay with CD40, CD40 (gene 958). For the same molecule, the result in assay [5], in [6], in assay [7] and in [8] was inactive.

For the molecule `Clc1cccc(Cl)c1`, the outcome in assay [1] is “inactive”; in assay [9], “inactive”; in assay [2] it was “inactive”; in assay [3], “inactive”; in assay [4], “inactive”; with CD40, CD40 (gene 958), “inactive”. Besides, the outcome in assay [5], in assay [6], in assay [7] and in assay [8] was inactive.

Take `Oc1c(Br)cc(Br)cc1Br`: the outcome in assay [1], in [9], in assay [2], in assay [4], in [5] and in assay [6] was inactive. Also, the outcome in assay [7] and in assay [8] was inactive. The AC50 in [3] is 28.2 µM (active); with CD40, CD40 (gene 958), 13.9 µM (active).

Consider `O=C(Cc1ccccc1)OCCc1ccccc1`, for which the outcome in [1] was “inactive”; in assay [2], “inactive”; in assay [3] it was “inactive”; in assay [4], “inactive”; with CD40, CD40 (gene 958), “inactive”; in assay [5], “inactive”. Also, the outcome in [6], in [7] and in [8] was inactive. For the same molecule, the AC50 in [8] was 3.97 µM (active).

`O=c1oc2ccccc2c(O)c1C(CC(O)c1ccc(-c2ccc(Br)cc2)cc1)c1ccccc1` (configuration not stated): the AC50 was 5.28 µM (active) in [1]; 5.23 µM (active) in assay [9]; 10 µM (active) in assay [2]; 19.1 µM (active) in assay [3]; 5.28 µM (active) in assay [4]; 13 µM (active) with CD40, CD40 (gene 958). For the same molecule, the values for the half-maximal activity concentration (AC50) in assay [5], in assay [6] and in assay [7] were 14.3 µM (active), 0.0502 µM (active) and 12.4 µM (active), respectively. The result in [8] was inactive.

With `CC(C)N(C(=O)CCl)c1ccccc1`, the AC50 in assay [1] is 14.2 µM (active); in assay [9], 20 µM (active); in [2] it was 11.1 µM (active); in assay [3], 29.6 µM (active); in assay [4], 33.3 µM (active); with CD40, CD40 (gene 958), 13.9 µM (active). In addition, the concentration at half-maximal activity (AC50) in assay [5] was 25.4 µM (active); in assay [6], 20 µM (active); in assay [7], 20 µM (active); in assay [8] it was 5.56 µM (active).

On to `N#CCCC(Br)(C#N)CBr` (configuration not stated), for which the AC50 was 20 µM (active) in [1]; 11.3 µM (active) in assay [9]; 20 µM (active) in assay [2]; 20 µM (active) in assay [3]; 23.9 µM (active) in assay [4]; 8.78 µM (active) in the assay with CD40, CD40 (gene 958). In addition, the AC50 in assay [5] was 20 µM (active); in assay [6] it was 26.7 µM (active); in assay [7], 20 µM (active); in [8] it was 11.7 µM (active).

In the case of `CCOP(=S)(OCC)OP(=S)(OCC)OCC`, the AC50 in [1] is 20 µM (active). The outcome is “inactive” in assay [9]; “inactive” in assay [2]; “inactive” in assay [3]; “inactive” in [4]; “inactive” in the assay with CD40, CD40 (gene 958); “inactive” in assay [5]. Moreover, the outcome in assay [6], in assay [7] and in assay [8] was inactive.

With `C[C@]12CC[C@@H](O)C[C@@H]1CC[C@@H]1[C@@H]2CC[C@]2(C)C(=O)CC[C@@H]12`, the outcome was “inactive” in assay [1]; “inactive” in [9]; “inactive” in [2]; “inactive” in assay [3]; “inactive” in assay [4]; “inactive” with CD40, CD40 (gene 958). Besides, the outcome in [5], in assay [6], in [7] and in [8] was inactive.

For `CC(C)(C)c1ccccc1O`, the outcome in assay [1] was “inactive”; in [9] it was “inactive”; in assay [2], “inactive”; in assay [3] it was “inactive”; in the assay with CD40, CD40 (gene 958) it was “inactive”; in [5], “inactive”. The outcome in [6], in assay [7] and in assay [8] was inactive.
